Measured values from PubChem BioAssay (NCI).
About 83,000 compounds went through this panel and 20% of them were active in at least one assay; those are over-represented in the sample as a whole.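 Activity criterion: percent growth below 10, measured after cells in 96-well plates were exposed to a single compound concentration for 48 hours.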 Unmarked numbers belong to inactive results. Active and inactive are the calls of the source.

Tested on: HL-60(TB) leukemia
Experiment: NCI-60 one-dose screen, 48 h (100 = growth as untreated, 0 = no growth, -100 = all killed)
Conditions: 10 µM unless noted

SMILES | growth
C=C(C)[C@@H]1CC[C@]2(C(=O)OCCOCCOCC[P+](c3ccccc3)(c3ccccc3)c3ccccc3)CC[C@]3(C)[C@H](CC[C@@H]4[C@@]5(C)CC[C@H](C)C(C)(C)[C@@H]5CC[C@]43C)[C@@H]12 | -72.5% (active)
O=C(CI)NCCNc1cccc2c(S(=O)(=O)O)cccc12 | 105%
NS(=O)(=O)c1ccccc1NC(=O)Nc1nc2ccccc2s1 | 102%
Cc1ccc(Nc2c(C(N)=O)cnc3ccc(S(=O)(=O)Nc4cc(C)on4)cc23)cc1 | 113%
Cc1cc(C)c2c(Nc3ncnc4c3sc3nc(C)cc(C)c34)n[nH]c2n1 | 99%
CCOC(=O)C1C(=O)OC2CCCCC21 (stereo not given) | 98.5%
CNS(=O)(=O)Oc1ccc(-c2sc3cc(OS(=O)(=O)NC)ccc3c2C(=O)c2ccc(OCCN3CCCCC3)cc2)cc1 | 94.8%
COc1ccc(/C(=C\c2ccccc2)C(=O)O)cc1OC | 112%
NC(=NCCCC1(c2ccccc2)CCCC1)Nc1ccc(Cl)cc1 | 77.2%
COc1ccc(C(=O)/C=C/c2cc(C(=O)c3cc(OC)c(OC)c(OC)c3)ccc2OC)cc1 | 75.3%
CC(C)C[C@H](NC(=O)Cn1ccc(Nc2ccccc2)cc1=O)B(O)O | 2.13% (active)
CCC(C)(O)CCC(C)(O)CC (stereo not given) | 101%
C[C@H]1C(=O)C23CCC1C[C@@]21O[C@@H]2C(C)(C)C=CC(=O)C23COC1=O | 97.8%
COc1cc(/C=C/C(=O)/C=C/c2ccc(-n3ccnc3)cc2)ccc1O | 36.2%
O=C(Cn1cc(COc2ncnc3c2cnn3-c2ccccc2)nn1)Nc1cccc2ccccc12 | 101%
Ic1cccs1 | 104%
N=C(N)c1ccc(-c2ccc(-c3ccc(Cl)cc3Cl)s2)cc1F | -49.7% (active)
Nc1ccc(-c2ccc(-c3ccccc3N)c3[nH]c4ccccc4c23)cc1 | 5.47% (active)
Cc1ncc(C(=O)Nc2ccc(CN3CCN(C)CC3)c(C(F)(F)F)c2)cc1C#Cc1cnc(N)c2ccncc12 | -52.8% (active)
CSC(=S)N/N=C(\C)c1ccccn1 | -12.1% (active)

SMILES | growth
COC(=O)CSc1ccc(Cl)cc1 | 83.8%
Cc1ccc(-c2nc(N3CCN(C(=O)Nc4ccc(Cl)c(C(F)(F)F)c4)CC3)c3ccccc3n2)cc1 | 98.9%
COc1cc(C(=O)O)c(O)c(C(C)(C)C)c1 | 106%
Cn1cc(-c2csc(-c3ccccc3)n2)c2cccnc21 | 3.19% [100 µM] (active)
CC(=O)[C@@H]1CC[C@]2(CO)CC[C@]3(C)[C@H](CC[C@@H]4[C@@]5(C)CCCNC(C)(C)[C@@H]5CC[C@]43C)[C@@H]12 | 136%
COc1cc(/C=C2\CN(S(=O)(=O)c3ccccc3)C/C(=C\c3cc(CN4CCCC4)c(O)c(OC)c3)C2=O)cc(CN2CCCC2)c1O | -14.8% (active)
CCCNc1nc(N(C)O)nc(N(C)O)n1 | 3.47% (active)
Nc1ccc2c(S(=O)(=O)O)ccc(S(=O)(=O)O)c2c1 | 76.2%
Cc1nnc2c3nnc(-c4ccc(Cl)cc4)n3c3ccccc3n12 | 101%
CCCNC(=O)Oc1ccc(/C(=C(/CC)Cc2ccccc2)c2ccc(OCCN(CC)CC)cc2)cc1 | 53.3%
CCOC(=O)c1ccc2nc(-c3c(C)nn(-c4ccccc4)c3N3CCOCC3)[nH]c2c1 | 95.4%
COc1cc2c(c(OC)c1OC)-c1ccc(N=NC(N)=S)c(=O)cc1[C@@H](NC(C)=O)CC2 | -17.7% (active)
CCCCCCCCCCCCCCCCCCOc1ccc(CC(=O)OCC[N+](C)(C)C)cc1 | 2.32% (active)
COc1ccc(CNCCCN2C(=O)c3ccc4c5c(ccc(c35)C2=O)C(=O)N(CCCNCCCCNCCCN)C4=O)c(OC)c1OC | 26.2%
O=C(C[n+]1cccc(Br)c1)c1ccc2c(c1)CCCC2 | 83.6%
O=C1/C=C/[C@@H](O)[C@@H]2C[C@@H](O)C[C@H]2/C=C/CCC[C@H](C(F)(F)F)O1 | -32.7% (active)
Nc1cc(C(=O)NC[C@H]2CN(c3ccc(N4CCC(C(=O)O)CC4)cc3)C(=O)O2)ccc1Cl | 97.9%
CC1(C)C(=O)CC[C@]2(C)[C@H]3C(=O)C=C4[C@@H]5C[C@@](C)(C(=O)NCCNCCN)CC[C@]5(C)CC[C@@]4(C)[C@]3(C)CC[C@@H]12 | 90.1%
CCOC(=O)c1c[nH]n2c(=S)ncnc12 | 91.2%
COc1ccc(/C=C(/C(=O)c2ccc(Cl)cc2)C(=O)C(F)(F)F)cc1 | 106%
